# Shown are actives, neighbours in structure and some others; about 10% of the full set was active somewhere.
# GPT2 inhibitor: Primary qHTS assay for inhibitors of Glutamate pyruvate transaminase 2 (GPT2); Recombinant GPT2, coupled pyruvate oxidase/HRP Amplex Red fluorescence; Alanine aminotransferase 2 (Homo sapiens), Q8TD30; Potency, µM (highest dose often 57.7 µM), for the others: at the top dose activity change, negative = inhibition, usual class: inhibitors; 100,000 tested, 0.25% active; note: nearly all actives have a fitted effect of over 60% in size
#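 GPT2 10ng/uL, a-KG 250uM, L-Ala 2mM, HEPES pH7.5 + 0.0001% Tween; 30 min RT. Then Amplex mix (PO/HRP/ThPP), 30 min RT dark, fluorescence. AOA 50uM used as positive control.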
# NPR1 antag: Natriuretic polypeptide receptor (hNpr1) antagonism - Primary qHTS; 76,000 tested, 1.6% active; Potency, µM (titrated, usually from 46.3 µM), inactives show at the highest dose activity change, negative = inhibition, usual class: inhibitors; HEK293 hNpr1 GloSensor cGMP, ANP-stimulated luminescence; calls by dose curve; note: nearly all actives have a fitted effect of over 60% in size
# Target sequence (P16066 whole entry, looked up): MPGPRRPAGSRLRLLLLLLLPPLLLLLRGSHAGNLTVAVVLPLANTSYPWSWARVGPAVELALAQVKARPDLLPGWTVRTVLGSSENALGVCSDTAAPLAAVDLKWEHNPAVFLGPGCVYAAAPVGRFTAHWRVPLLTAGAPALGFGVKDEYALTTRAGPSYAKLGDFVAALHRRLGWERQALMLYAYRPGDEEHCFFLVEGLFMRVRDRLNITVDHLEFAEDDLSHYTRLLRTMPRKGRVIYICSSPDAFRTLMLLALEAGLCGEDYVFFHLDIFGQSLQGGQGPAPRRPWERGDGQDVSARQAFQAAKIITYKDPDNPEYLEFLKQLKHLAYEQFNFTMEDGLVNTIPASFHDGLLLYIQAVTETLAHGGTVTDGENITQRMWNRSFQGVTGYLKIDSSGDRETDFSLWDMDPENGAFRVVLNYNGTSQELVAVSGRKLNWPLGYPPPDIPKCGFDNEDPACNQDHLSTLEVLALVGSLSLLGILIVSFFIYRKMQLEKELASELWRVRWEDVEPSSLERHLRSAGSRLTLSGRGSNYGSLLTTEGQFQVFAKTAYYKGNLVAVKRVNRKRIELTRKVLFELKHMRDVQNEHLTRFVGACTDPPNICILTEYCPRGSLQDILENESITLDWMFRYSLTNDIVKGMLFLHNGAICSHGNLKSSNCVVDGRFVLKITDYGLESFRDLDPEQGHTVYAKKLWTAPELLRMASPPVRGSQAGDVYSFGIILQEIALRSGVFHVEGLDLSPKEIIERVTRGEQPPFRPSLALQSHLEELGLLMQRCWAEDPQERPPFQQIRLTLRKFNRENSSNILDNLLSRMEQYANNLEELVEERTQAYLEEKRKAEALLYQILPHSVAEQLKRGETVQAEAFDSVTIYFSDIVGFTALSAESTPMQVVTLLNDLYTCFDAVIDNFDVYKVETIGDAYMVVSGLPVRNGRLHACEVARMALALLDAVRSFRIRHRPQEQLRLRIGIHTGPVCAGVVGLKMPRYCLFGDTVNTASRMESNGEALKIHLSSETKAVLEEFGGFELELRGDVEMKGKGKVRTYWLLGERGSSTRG
#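 Compound pre-incubated 30 min at room temperature on GloSensor-loaded HEK293 cells stably carrying hNpr1 and the pGS-40F cGMP biosensor. Stimulation uses hNppA at 0.1 nM final; luminescence is taken at baseline and 20 min post-agonist.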
# NIH3T3 tox: Cytotoxic Profiling in NIH 3T3 Cell Line of Diverse Libraries Using Quantitative High-Throughput Screening | NIH 3T3 viability, CellTiter-Glo ATP luminescence, 48-72 h | Potency, µM (doses to about 96.7 µM), for the others: top-dose activity change, negative = cytotoxicity, actives largely listed as inhibitors | 94,000 tested, 4.3% active; note: nearly all actives have a fitted effect of over 55% in size
#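 Cytotoxicity was measured by CellTiter-Glo ATP luminescence after 48 or 72 h compound exposure at 37 °C. Mouse NIH 3T3 fibroblasts were seeded at 400 cells/well and dosed by 23 nL pin transfer.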
# HEK cytotox: Cytotoxic Profiling in HEK 293 Cell Line of Diverse Libraries Using Quantitative High-Throughput Screening | HEK 293 viability, ATP luminescence (CellTiter-Glo), 48-72 h | 94,000 tested, 6.6% active | Potency, µM (top dose mostly 115 µM), without a hit: at the top dose activity change, negative = cytotoxicity, actives largely listed as inhibitors | AID 1345083, 2018; note: nearly all actives have a fitted effect of over 60% in size
#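 CellTiter-Glo luminescence (cellular ATP) was read after 48 or 72 hr of compound exposure at 37 degree Celsius. Cells were HEK 293 plated at 250 cells/well.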
# FLuc inh: Firefly luciferase inhibition profiling of diverse chemical library using quantitative high-throughput screening; Luciferin 4-monooxygenase (Photinus pyralis), P08659; purified P. pyralis luciferase, luminescence, biochemical; Potency, µM (highest dose often 115 µM), hits mostly inhibitors; 76,000 tested, 2.5% active; AID 1347043, 2019; note: nearly all actives have a fitted effect of over 65% in size
#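 Purified 10nM P. pyralis luciferase with 10uM D-luciferin and 10uM ATP in 50mM Tris acetate pH 7.5, 10mM Mg acetate, 0.01% Tween-20, 0.05% BSA. qHTS titration; luminescence read by CCD imager.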
# Active calls of the source: *; i = inactive; ? = inconclusive; nt = not tested or not shown; ! = not active in a repeat; [ ] = dose if it differs, or a comment. Unless noted, calls come from the whole dose curve; as a rule, active = well fitted curve in the direction sought with a large enough effect; inconclusive = small, poorly fitted or top-dose-only effect, or another doubt; inactive = no such curve, though single readings can be large; an effect the other way counts as inactive or inconclusive. % is set by controls: 0 for no effect and ±100 for the full control effect; potency is the fitted concentration of half-maximal effect.
SMILES,GPT2 inhibitor,NPR1 antag,NIH3T3 tox,HEK cytotox,FLuc inh
COc1ccc([C@H]2C[C@@H](O)[C@@H](O)[C@@H]2NCc2cccc(C(F)(F)F)c2)cc1,-5.1%[88.5 µM],-4.7%[70.6 µM],?,?,i
O=C(NCc1ccc(F)cc1)C1CCCCN1Cc1ccc(-c2ccsc2)cc1 (stereo not given),?,nt,?,39.8µM*,nt
Cc1nn(C)c(C)c1S(=O)(=O)N1CCCC(CO)(Cc2ccccc2)C1 (stereo not given),?,1.4%,-27.0%,-19.8%,i
COc1ccc(CC(=O)N2C[C@@H](CO)[C@@H]3Oc4c(F)cccc4[C@@H]32)cc1,nt,nt,-29.8%,?,nt
O=C(CN1C(=O)NC2(CCCCC2)C1=O)N1CCCCCC1,0.9%,0.0%,4.7%,-5.3%,i
Cc1nc(N2CCC(NC(=O)c3cc4ccccc4[nH]3)CC2)cc(C(F)(F)F)n1,i,7.94µM*,?,?,?
CC1=C[C@@H](CNCc2ccncc2)[C@H](C(C)C)C[C@H]1Cc1nnc(-c2ccccc2F)o1,i,?,?,20µM*,i
Cc1ccc(-c2ncc3c(n2)OCCN(c2ccccc2)C3=O)cc1F,i,7.08µM*,?,?,?
CCOc1ccc(CN2CCOc3ccc(C(=O)NCc4ccccc4F)cc3C2)cc1,i,?,?,39.8µM*,i
Cn1ccnc1CN1C[C@H]2CN(C(=O)NCc3ccccc3)CCN2C1=O,i,0.3%[70.6 µM],i,i,i
COCC1(C(=O)N2CCOC(c3ccc4cc(OC)ccc4c3)C2)CCC1 (stereo not given),0.5%,-22.2%,?,?,20µM*
CCCn1cc(CNC(=O)c2ccc(CC3CCCNC3)cc2)cn1 (stereo not given),i,-3.5%,?,?,i
COc1cccc(-c2cc(-c3c(C)noc3C)c3cncn3c2)c1,-5.4%[88.5 µM],-15.1%[70.6 µM],39.8µM*,?,i
O=C(C1CCN(Cc2ccccc2-c2ccccc2F)CC1)N1CCN(Cc2ccccc2)CC1,nt,nt,25.1µM*,35.5µM*,nt
CC1=C[C@@H](CNC(=O)c2ccncc2)[C@H](C(C)C)C[C@H]1CC(=O)N1CCN(C)CC1,-0.8%[88.5 µM],-2.8%[70.6 µM],-17.9%[174 µM],-16.2%[172 µM],20µM*
CC1=C[C@@H](CNS(C)(=O)=O)[C@H](C(C)C)C[C@H]1Cc1nnc(-c2ccccc2F)o1,1.2%[88.5 µM],0.4%[70.6 µM],?,?,i
CCNC(=O)N1CCOc2ccc(CCC(=O)Nc3ccc(F)cc3F)cc2C1,-4.7%,?,-29.7%,39.8µM*,i
Cc1cccc(-c2ccccc2C=O)c1,3.4%[88.5 µM],nt,3.4%[174 µM],-9.7%[230 µM],nt
CN(CCc1ccccn1)c1ncccc1CNC(=O)c1cc(C2CC2)no1,4.6%,1.1%,-24.8%,-22.9%,i
Cc1nn(-c2ccccc2)c2c1C(C1CC1)N(C1CCN(C(=O)c3ccc(F)cc3)C1)C2=O (stereo not given),nt,nt,?,35.5µM*,nt
CCc1nc(N2CCc3ccccc3C2)ncc1C(=O)O,-2.8%,-22.0%,25.1µM*,31.6µM*,22.4µM*
Cc1noc2c(-c3cccc(CO)c3)cc(-c3ccc(F)cc3)nc12,?,2.5%[70.6 µM],?,70.8µM*,i
CC(C)N1C[C@H](O)C[C@H]1c1nnc2n1CCN(C(=O)c1ccccc1F)C2,i,-3.2%,-12.3%,-22.4%,i
COc1ccccc1NC(=O)c1cc2c(n1C)CCN(Cc1ccc(F)cc1)C2,-8.7%,6.4%,?,31.6µM*,15.8µM*
CN(C)c1cccc(C(=O)Nc2ncc(-c3cnn(C)c3)c3c2OCC3)c1,0.8%[88.5 µM],6.2%[70.6 µM],?,-26.8%[172 µM],?
SMILES,GPT2 inhibitor,NPR1 antag,NIH3T3 tox,HEK cytotox,FLuc inh
COc1ccc(-c2ccc3c(c2)C(=O)N2C[C@@H](NS(=O)(=O)c4ccc(F)cc4)C[C@H]2C(=O)N3)c(OC)c1,?,-21.6%,?,28.2µM*,i
CN(Cc1nc(-c2ccncc2)no1)C(=O)C1CNCCO1 (stereo not given),-14.1%,2.7%,-15.9%,i,i
COc1cccc(-c2ccc(C(=O)NCCNC(=O)c3ccc4c(c3)OCO4)cc2)c1,nt,nt,-26.7%,79.4µM*,nt
COCCNC(=O)Cc1c[nH]c2ncc(-c3cccnc3)cc12,2.8%[88.5 µM],2.7%[70.6 µM],?,-21.6%[172 µM],i
O=C(Nc1ccccc1)N1CCN(C(=O)c2nc3cccnc3n(Cc3ccccc3)c2=O)CC1,5.0%,nt,?,-11.5%,nt
O=C(NC1CCN(c2cc(-c3cccs3)[nH]n2)CC1)c1cccc(OC(F)(F)F)c1,-9.9%,-0.8%,-69.5%,?,i
COc1ccc2nc([C@H]3CCN(Cc4cccc(C#N)c4)C3)[nH]c2c1,i,-9.5%[70.6 µM],31.6µM*,39.8µM*,i
CCCCNC(=O)c1ccc2c(c1)n(Cc1cccc(OC)c1)c(=O)c1ccnn12,i,-10.6%,?,-7.4%,i
COc1ccc(NC(=O)c2cc(-c3ccc[nH]3)n[nH]2)cc1OC,i,-10.2%,-10.3%,-20.3%,?
COc1cccc(-c2ccc(C(=O)N3CCC(N[S+](=O)([O-])c4ccc(C)cc4)CC3)cc2)c1,-10.9%,nt,?,11.2µM*,nt
O=C(NCCc1ccccc1)C1CCCCN1Cc1ccc(-c2ccsc2)cc1 (stereo not given),2.8%,nt,?,28.2µM*,nt
O=C(c1ccc(C(F)(F)F)cc1)N1CCC2(C1)C(=O)N(CCc1ccccc1)c1ccccc12 (stereo not given),2.3%,?,39.8µM*!,31.6µM*,i
CN(C)c1ccc(C(=O)N2CCc3cn(C)c4cccc(c34)C2)cc1,-0.3%,-9.9%,?,?,i
O=C(NCC1CCCCC1)c1noc(-c2ccc[nH]c2=O)n1,?,-1.0%,4.3%,15.1%,i
O=C(c1cncc(Br)c1)N1CCN(c2ccnc3ccnn23)CC1,4.9%,nt,-2.7%,3.2%,nt
COc1ccc(-c2ccccc2C(=O)N2CCOCC2)nn1,nt,nt,-19.6%[138 µM],0.7%[172 µM],nt
CCOC(=O)C1(Cc2ccccc2C(F)(F)F)CCN(C(C)Cc2cccc(C)n2)CC1 (stereo not given),1.2%,?,28.2µM*,12.6µM*,i
CCc1ccc(C(=O)Nc2cccc(-c3nnc4n3CCCC4)c2)cc1,1.6%,?,?,?,22.4µM*

# Bioassay records from PubChem BioAssay.
